Screens (PubChem BioAssay)
The list is not random: actives were taken first. Their share in the collection is about 2.7%.
Peg3 promoter = inhibitors of Peg3 promoter; HeLa PEG-Prom luciferase reporter, luminescence, overnight; inhibition, % at 20 µM; 360,000 compounds, 1.7% hits; AID 588405;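 active means inhibition of at least 50% at 20 µM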
Shn3 inh set2 = reduces Shn3 3'UTR luciferase signal in osteoblasts; Clone20 osteoblast Shn3 3'UTR firefly luciferase, 24 h; inhibition, % at 12.5 µM; 360,000 compounds, 0.52% hits; AID 588674;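 active means mean inhibition of at least 75% with every replicate also reaching 75%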;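 further: 0% = median of neutral control wells and 100% = pilot-screen positive control compound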
CF NFkB block = blocks PAF-induced NF-kB reporter in cystic fibrosis cells; KKLEB NF-kB-GFP reporter, GFP fluorescence overnight; inhibition, % at 5 µM; 360,000 compounds, 0.86% hits;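 active means at least 50% inhibition at 5 µM, scaled per plate between neutral and stimulator controls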;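 further: PAF is a Pseudomonas aeruginosa culture filtrate used as stimulus; plate controls were PAF-stimulated DMSO wells for no effect and unstimulated DMSO wells for full effect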
MITF TRPM1 inh = MITF TRPM1 promoter inhibition in SK-MEL-5 cells. SK-MEL-5 TRPM1 promoter luciferase, 24 h. inhibition, % at 12.5 µM. 330,000 compounds, 0.83% hits;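 active means mean inhibition across replicates of 60% or more, whatever share of single replicates reaches that level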
KKLEB tox = CF airway cell cytotoxicity counter-screen. KKLEB CF airway cells viability, ATPlite luminescence, overnight; stronger effect = lower value; cells stimulated with P. aeruginosa culture filtrate. activity change (cytotoxicity), % at 5 µM. 360,000 compounds, 0.36% hits;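 active means corrected activity change at or below -50% at 5 µM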
HIF-2a block = HIF-2a inhibition; 360,000 compounds, 0.72% hits; inhibition, % at 18.8 µM; 786-0 RCC cells HIF-2a reporter, luciferase luminescence, overnight;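 active means inhibition of the luminescence signal of 40% or more relative to plate controls, in a single-dose primary screen at 18.75 µM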
* marks the source's active call; other numbers are inactive results.

Screening O=c1[nH]c2ccccc2n1C1CCN(C(CCc2ccccc2)c2nnnn2-c2ccc3c(c2)OCCO3)CC1 (centres undefined) returned Peg3 promoter 90*, Shn3 inh set2 60, CF NFkB block 60*, KKLEB tox -90* and HIF-2a block -33.
For Clc1cccc(N2CCNCC2)c1Cl the results were Peg3 promoter -1, Shn3 inh set2 1, CF NFkB block -2, MITF TRPM1 inh -1, KKLEB tox -67* and HIF-2a block 21.
`O=C1NC(=O)N(c2ccccc2)C(=O)/C1=C/c1ccc(Sc2ccccc2)o1` gave Peg3 promoter 50*, Shn3 inh set2 20, CF NFkB block 11, MITF TRPM1 inh 33, KKLEB tox -6 and HIF-2a block 28.
c1ccc2c(c1)CSc1ccccc1C2C1=NCCN1 (centres undefined) was read as Peg3 promoter 16, Shn3 inh set2 -9, CF NFkB block 31, MITF TRPM1 inh -12, KKLEB tox -16 and HIF-2a block 5.
`Brc1ccc2c(c1)C(OC1CN3CCC1CC3)c1ccccc1CS2` (centres undefined) gave Peg3 promoter 110*, Shn3 inh set2 5, CF NFkB block 20, MITF TRPM1 inh inconclusive, KKLEB tox -24 and HIF-2a block 21.
CC(C)COC(=O)c1ccccc1C(=O)OCC(C)C was read as Peg3 promoter 15, Shn3 inh set2 2, CF NFkB block 7, MITF TRPM1 inh 3, KKLEB tox 8 and HIF-2a block -1.
For CCCc1nc2ccc(Br)cc2c(=O)n1-c1ccc([N+](=O)[O-])c(C(F)(F)F)c1 the results were Peg3 promoter 55*, Shn3 inh set2 93*, CF NFkB block 43, MITF TRPM1 inh 32, KKLEB tox -21 and HIF-2a block -7.
For CCOC(=O)[C@]12Cc3cc(Cl)ccc3[C@H]1N(Cc1ccccc1)C(=O)c1cc(OC)ccc12 the results were HIF-2a block 37.
Screening COC(=O)c1nc(-c2ccc3c(n2)C(=O)C(N)=C(OC)C3=O)c(N)c(-c2ccc(OC)c(OC)c2O)c1C returned Peg3 promoter 53*, Shn3 inh set2 46, CF NFkB block 89*, MITF TRPM1 inh 100*, KKLEB tox -28 and HIF-2a block 37.
COC(/C(C)=C/C=C/C(C)=C/c1coc(C)n1)C(C)C1CC(O)C2(C)OC2C=CC(C)C2CC(CC(=O)O2)CC2OC2C(=O)O1 (centres undefined) was read as Peg3 promoter -17, Shn3 inh set2 12, CF NFkB block 32, MITF TRPM1 inh 65*, KKLEB tox -14 and HIF-2a block 29.
Screening COc1ccc(CNCCc2c[nH]c3ccccc23)c(OC)c1C returned Peg3 promoter 109*, Shn3 inh set2 6, CF NFkB block 21, MITF TRPM1 inh -3, KKLEB tox -14 and HIF-2a block 3.
O=C1NCN(c2ccccc2)C12CCN(C(c1cc3ccccc3o1)c1nnnn1-c1ccc3c(c1)OCCO3)CC2 (centres undefined) was read as Peg3 promoter 24, Shn3 inh set2 12, CF NFkB block 21, KKLEB tox -6 and HIF-2a block 1.
For CC(=O)O[C@H]1CCC2C3CC[C@H]4[C@@H](O)[C@H](O)CC[C@]4(C)C3CC[C@@]21C (some centres undefined) the results were Peg3 promoter 7, Shn3 inh set2 96*, CF NFkB block -13, MITF TRPM1 inh 5, KKLEB tox -2 and HIF-2a block 0.
`COc1ccc(CN2Cc3cnnn3-c3ccccc3C2C)cc1` (centres undefined) gave Peg3 promoter 23, Shn3 inh set2 -1, CF NFkB block 23, MITF TRPM1 inh 4, KKLEB tox 6 and HIF-2a block 15.
For C[C@]12CC[C@H](O)C[C@H]1CC[C@@H]1[C@@H]2CC[C@]2(C)C(=O)CC[C@@H]12 the results were Peg3 promoter -4, Shn3 inh set2 -9, CF NFkB block 11, MITF TRPM1 inh -19, KKLEB tox -6 and HIF-2a block -3.
`N[C@@H](Cc1ccc(N(CCCl)CCCl)cc1)C(=O)O` gave Peg3 promoter 1, Shn3 inh set2 30, CF NFkB block 16, MITF TRPM1 inh -7, KKLEB tox -15 and HIF-2a block -5.
`O=C(OC1CCN(CCCl)CC1)C(c1ccccc1)c1ccccc1` gave Peg3 promoter 10, Shn3 inh set2 93*, CF NFkB block 1, MITF TRPM1 inh 39, KKLEB tox 44 and HIF-2a block 13.
For Cc1c(C=O)c2ccccc2n1Cc1ccc(F)cc1 the results were Peg3 promoter 13, Shn3 inh set2 11, CF NFkB block -2, MITF TRPM1 inh 2, KKLEB tox -9 and HIF-2a block 9.
Screening CCOP(=O)(CCP(=O)(OCC)OCC)OCC.C[CH2][Sn]([Cl])([Cl])[CH2]C returned Peg3 promoter -57, Shn3 inh set2 48, CF NFkB block 53*, MITF TRPM1 inh 85*, KKLEB tox 36 and HIF-2a block -18.
COc1ccc(-n2c(O)c(/C=C3\C=Nc4ccc(Br)cc43)c(=O)[nH]c2=O)c(OC)c1 was read as Peg3 promoter 11, Shn3 inh set2 64, CF NFkB block 43, MITF TRPM1 inh -2, KKLEB tox 2 and HIF-2a block 45*.
For CCC1CN1P(=O)(Oc1ccc(Cl)cc1)N1CC1CC (centres undefined) the results were Peg3 promoter 14, Shn3 inh set2 2, CF NFkB block 17, MITF TRPM1 inh 0, KKLEB tox -15 and HIF-2a block 13.
O=C1NCN(c2ccccc2)C12CCN(C(c1cccc3ccccc13)c1nnnn1Cc1ccccc1)CC2 (centres undefined) was read as Peg3 promoter 28, Shn3 inh set2 -14, CF NFkB block 42, KKLEB tox -11 and HIF-2a block -5.
CCn1c(O)c(C=NCCN2CCOCC2)c(=O)n(CC)c1=S was read as Peg3 promoter 8, Shn3 inh set2 8, CF NFkB block 54*, MITF TRPM1 inh 17, KKLEB tox 2 and HIF-2a block 33.
Cc1ccc(CN2C3CCCC2CC(NC(=O)Nc2cccc(F)c2)C3)cc1 (centres undefined) was read as Peg3 promoter 6, Shn3 inh set2 2, CF NFkB block -2, MITF TRPM1 inh -11, KKLEB tox -14 and HIF-2a block 5.
